About 3,700 (7%) of roughly 53,000 sequences were called active.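 The calls were made as follows: active = gene knockdowns whose robust z-score for IL-1 alpha signal is at least 2 or at most -2, so actives lie on both sides; inactive = the rest.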 Many of the other results were omitted from the sample, so actives are more common in it than they were.
Experiment: Components of the Cytosolic LPS Sensing Pathway: Gene Identification via Genome-wide siRNA Screen;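 also: robust z of the log signal after scaling to non-targeting control siRNA wells of the plate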
Conditions: RAW264.7 macrophages, IL-1a HTRF, actives lie on both sides, screened at 100 nM (by protocol), cells primed 5 h with Pam3CSK4 first
How it was run: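 RAW264.7; siRNA 100 nM final, RNAiMAX, 48h 37 degrees C; Pam3CSK4 5 h; LipidA + TransIT-TKO 24 h; IL-1a HTRF; CellTiter-Glo viability; robust z vs negative-control median.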

Row | Sequence | z-score
1 | CCCUCGUUGAAUUAAACUUTT against Zfp385b | 0.88 (inactive)
2 | AUAACCUAACUCACAACAATT against Olfr304 | -1.06 (inactive)
3 | GGUCGAAGUAUUGGAAAAUTT against Hesx1 | -1.71 (inactive)
4 | GGUGAUGGCUGUUCCUUUCTT against Zdhhc2 | 0.533 (inactive)
5 | CCCUAACAUACUGGAGCUATT against Erfe | 3.56 (active)
6 | GGAAAUCCUUGACUACAUUTT against Cyp2b19 | 0.31 (inactive)
7 | CCAUUUGACAAGACUGCCATT against Ppp6r1 | 0.921 (inactive)
8 | GGGAUACUCCAGACAAGGUTT against Usp17ld | 0.142 (inactive)
9 | GCUGUGUGGACAAAGUCUGTT against Clec4b1 | -0.398 (inactive)
10 | CGUGGUUUGUCAAUGAAGGTT against Eprs | 0.358 (inactive)
11 | GGACACCACGUUCACCAAGTT against Rbm38 | -0.36 (inactive)
12 | GGAAAAGAGAAGAAGGCACTT against Taf6 | 0.654 (inactive)
13 | CCAAACAGGCUUUUUUCCUTT against Snx31 | -0.712 (inactive)
14 | GGUCUCUGUUGCUUUGACUTT against Tgoln1 | 4.13 (active)
15 | GGAUGUGCAAGGAAUCUCATT against Spint1 | 0.741 (inactive)
16 | GCAGCCAUACAGCUUAUAUTT against Cyb561d2 | 0.382 (inactive)
17 | GCCUUCGUCUCCAAGUAUATT against Plagl1 | -0.305 (inactive)
18 | GGCAUCUUUCACAGUUUUGTT against Hspa12b | 2.13 (active)
19 | CCGCCCGCUCAACACUAAUTT against Zfp36l3 | -2.39 (active)
20 | CCUACAACAGAUGUGCAGCTT against Fam222b | -1.82 (inactive)
21 | GCCUCGAGAUAUUCUUUGUTT against Snrnp200 | -2.07 (active)
22 | GGUGCUCAAAGAAUGCAUUTT against Prkar1b | 0.367 (inactive)
23 | GGAGACAAACUCAAAACUGTT against Lyplal1 | -1.12 (inactive)

Row | Sequence | z-score
24 | GUAUCCUUCACAACUGUCUTT against Olfr786 | -1.66 (inactive)
25 | GAAAAAUAAUGGAGUUUGGTT against Gtf2h5 | 0.513 (inactive)
26 | CCCUAUUAGUGGAAGCAUGTT against Zfp738 | -1.94 (inactive)
27 | GGACCCUCUAGAUGACCAATT against Trem2 | -1.09 (inactive)
28 | CCAGUCACUAUUUGAGUGUTT against Erg | 1.9 (inactive)
29 | GCAUACAACUGUUCAUAGATT against Nsrp1 | -0.476 (inactive)
30 | CCAGUAAACCUACAUGUUCTT against Htr3b | -0.024 (inactive)
31 | GGUUGGUCACCUAAUCCAGTT against Aldh2 | 0.523 (inactive)
32 | GGCAUCUCCUCGAAUUUAUTT against Theg | -0.737 (inactive)
33 | GGAUAAUGGUUUAAAACUCTT against Bmt2 | -1.34 (inactive)
34 | GCUAAUAGUCAUUAAACUGTT against Zfp2 | 1.76 (inactive)
35 | CCACGCUCUCAAGGUAUAGTT against Cyp2d22 | -2.81 (active)
36 | GGAAGUUACUGUGAGAUAATT against Mtbp | 0.265 (inactive)
37 | CCUUGGCCAAUCUCCACAATT against Ptpmt1 | -0.485 (inactive)
38 | GGGAGUGAAUGUUUCACAUTT against Tmem116 | -1.56 (inactive)
39 | GCACAAUGACGCACUUACCTT against Pik3r2 | 0.693 (inactive)
40 | GCCGUGGAUCGAAUAAUUCTT against Coq7 | -1.03 (inactive)
41 | GGAGUUCAAGACGGAGAAGTT against Gpr27 | 0.000428 (inactive)
42 | CCGCUGUUUUCAACUGUGCTT against Asb10 | -0.773 (inactive)
43 | GGAAGGUGGAGAAAAUCCGTT against Hhipl2 | 0.585 (inactive)
44 | GGUCAGAAAUUCUAAGUUGTT against Gpatch2 | 1.09 (inactive)
45 | GUUCUAUGGUAGACAUUAUTT against Gm5414 | -2.35 (active)
46 | GCAGAUGCUUCGGUGAAAATT against Defb15 | 0.998 (inactive)

Row | Sequence | z-score
47 | UGAAAAGAGCAAUGAAGAATT against Olfr177 | -0.36 (inactive)
48 | GGUCUCAUAGAGUGUUACUTT against Anapc7 | 4.38 (active)
49 | GCUUCAAUGAGGAGUAUCUTT against Smpdl3b | -0.617 (inactive)
50 | GGAGCAAUCUGUUAAACUATT against Vash2 | 0.318 (inactive)
51 | ACCCUUUUGUUUACACUCUTT against Olfr763 | -0.76 (inactive)
52 | GGAGAAAAAGGGAAAGAAUTT against Dlx4 | 0.0644 (inactive)
53 | GGACCAGACGAACAGUGAUTT against Surf2 | 2.28 (active)
54 | GGCUGCUGAAGCAAAUAAGTT against Ankrd17 | 3.38 (active)
55 | GCCAUCUGCUUUAACCUCUTT against Aebp2 | 0.238 (inactive)
56 | GGCCAAGGAUCCAUCUGUATT against Magee1 | 0.11 (inactive)
57 | GGUAAAUAGCUGUCUUGGCTT against Cerk | -0.622 (inactive)
58 | GGCUCCAAAUCAAACUCUATT against Eif4e3 | 2.19 (active)
59 | GGAGAAGAACUAAAACUUATT against Bbs7 | 0.846 (inactive)
60 | GCUUCGACACUUUAUUUCUTT against Cnp | 0.26 (inactive)
61 | GGUGAUGCAAGAAGAAAUUTT against Aldh3a2 | 0.169 (inactive)
62 | CCUGAAAAAAUUUAUCGCCTT against Pcgf3 | -0.363 (inactive)
63 | CCUAGAUUAAAUACUCGGATT against Saxo2 | 1.45 (inactive)
64 | GGAUAGAAACAUUUCUGUGTT against Olfr1145 | 2.1 (active)
65 | GGAUUCAUCAUCUACCCGGTT against C1ql4 | -1.08 (inactive)
66 | GGUGUACUGAUUUUGAAGATT against Msh3 | 0.858 (inactive)
67 | GCUACCAUCUGCUAAUACATT against Smg1 | 3.65 (active)
68 | GGUCCAUGAUUGAAACACGTT against Srpr | 0.798 (inactive)
69 | GGCCACCAAGACCAAUGAUTT against Akap8 | 0.154 (inactive)
